Structures can show the parent of a compound that is named as a salt.

In the assay the test system is Danio rerio larvae (5 dpf). Description: difference in excitability vs DMSO (percentage points); higher = more excitable than DMSO. The conditions noted are these: 10 µM; exposure time 6 h. The method, boiled down: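 Wild-type 5 dpf zebrafish larvae in 96-well plates were given 100 µL egg water containing library compound at 10 µM final for 6 h. After 3 h of exposure, plates at 28.5 ℃ were photographed every 6 s during a 3-h programme of moving lines and 100 ms, 400Hz tones. Z-LaP Tracker (a DeepLabCut model) quantified each behaviour, averaged over 48 larvae per compound. Values are the compound mean minus the DMSO-vehicle control, in percentage points.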
Consider `COc1nc(N)nc2c1ncn2[C@@H]1O[C@H](CO)[C@@H](O)[C@@H]1O` [Nelarabine], for which the difference in excitability was 19.6.

The compound `CC[C@]1(O)C[C@@H]2CN(CCc3c([nH]c4ccccc34)[C@@](C(=O)OC)(c3cc4c(cc3OC)N(C)[C@H]3[C@@](O)(C(=O)OC)[C@H](OC(C)=O)[C@]5(CC)C=CCN6CC[C@]43[C@@H]65)C2)C1` [Vinblastine (sulfate)] had a difference in excitability of 11.1. The figure for `CN1CCC(=C2c3ccccc3CCn3c(C=O)cnc32)CC1` [Alcaftadine] is -1.49; for `Cc1nnc(C(C)C)n1C1C[C@H]2CC[C@@H](C1)N2CC[C@H](NC(=O)C1CCC(F)(F)CC1)c1ccccc1` (stereo in doubt) [Maraviroc] it is 11.9; for `C[C@]12C=CC(=O)N[C@@H]1CC[C@@H]1[C@@H]2CC[C@]2(C)[C@@H](C(=O)Nc3cc(C(F)(F)F)ccc3C(F)(F)F)CC[C@@H]12` [Dutasteride] it is 18.8. In the case of `CCC(=O)O[C@]1(C(=O)SCF)[C@H](C)C[C@H]2[C@@H]3C[C@H](F)C4=CC(=O)C=C[C@]4(C)[C@@]3(F)[C@@H](O)C[C@@]21C` [Fluticasone Propionate] it was -4.47.

As for `Nc1ccn([C@@H]2O[C@H](CO)[C@@H](O)C2(F)F)c(=O)n1` [Gemcitabine], the difference in excitability is -0.256. The figure for `CN(C)CCOC(c1ccccc1)c1ccccc1` [Diphenhydramine (hydrochloride)] is -0.341; for `CO[C@H]1/C=C/O[C@@]2(C)Oc3c(C)c(O)c4c(O)c(c(/C=N/N5CCN(C)CC5)c(O)c4c3C2=O)NC(=O)/C(C)=C\C=C\[C@H](C)[C@H](O)[C@@H](C)[C@@H](O)[C@@H](C)[C@H](OC(C)=O)[C@@H]1C` [Rifampicin] it is 2.43; for `S=c1nc[nH]c2nc[nH]c12` [6-Mercaptopurine (hydrate)] it is 6.66.

`OC(c1cc(C(F)(F)F)nc2c(C(F)(F)F)cccc12)C1CCCCN1` (stereo not drawn) [Mefloquine (hydrochloride)]: the difference in excitability was 20.8. In the case of `Nc1nc2c(c(=O)[nH]1)N(C=O)C(CNc1ccc(C(=O)NC(CCC(=O)O)C(=O)O)cc1)CN2` (racemic) [DL-Folinic Acid (calcium salt)] it was -0.743. `CCOC(=O)c1ccc(C#Cc2ccc3c(c2)C(C)(C)CCS3)nc1` [Tazarotene] gave a difference in excitability of 13.2. In turn, `Nc1nc2c(ncn2COCCO)c(=O)[nH]1` [Acyclovir] displayed a difference in excitability of 2.27. In the case of `Cc1cc(/C=C/C#N)cc(C)c1Nc1ccnc(Nc2ccc(C#N)cc2)n1` [Rilpivirine] it was 9.16; in that of `NCC[C@H](O)C(=O)N[C@@H]1C[C@H](N)[C@@H](O[C@H]2O[C@H](CN)[C@@H](O)[C@H](O)[C@H]2O)[C@H](O)[C@H]1O[C@H]1O[C@H](CO)[C@@H](O)[C@H](N)[C@H]1O` [Amikacin], 5.08; in that of `C[C@H](Cc1cc2c(c(C(N)=O)c1)N(CCCO)CC2)NCCOc1ccccc1OCC(F)(F)F` [Silodosin], 15.3. The figure for `O=C(c1ccc(F)c(F)c1Nc1ccc(I)cc1F)N1CC(O)([C@@H]2CCCCN2)C1` [Cobimetinib] is 22.7; for `C[N+](C)(C)CC=O` [Betaine Aldehyde (chloride)] it is 7.5; for `CCN(CC)CCNC(=O)c1c(C)[nH]c(/C=C2\C(=O)Nc3ccc(F)cc32)c1C` [Sunitinib (malate)] it is 17.6. Regarding `COc1ccc2c3c1O[C@H]1C[C@@H](O)C=C[C@@]31CCN(C)C2` [Galantamine], the difference in excitability worked out at 1.36.

`Cc1ccc(O)c([C@H](CCN(C(C)C)C(C)C)c2ccccc2)c1` [Tolterodine (tartrate)] gave a difference in excitability of 11.1. In the case of `COC(=O)C1=C(C)NC(C)=C(C(=O)OC(C)C)C1c1cccc2nonc12` (stereo not drawn) [Isradipine] it was 11.7; in that of `CC=CC(=O)N(CC)c1ccccc1C` [Crotamiton], 0.486. In turn, `CN(C)[C@@H]1C(O)=C(C(N)=O)C(=O)[C@@]2(O)C(O)=C3C(=O)c4c(O)cccc4[C@@](C)(O)[C@H]3C[C@@H]12` [Tetracycline (hydrochloride)] gave a difference in excitability of 5.28. Compound `O=C(O)Cc1ccccc1Nc1c(Cl)cccc1Cl` [Diclofenac (sodium salt)] returned a difference in excitability of 17.2. `COc1ccc([C@@H]2Sc3ccccc3N(CCN(C)C)C(=O)[C@@H]2OC(C)=O)cc1` [Diltiazem (hydrochloride)] had a difference in excitability of 8.73. In the case of `O=C(NC[C@H]1CN(c2ccc(N3CCOCC3=O)cc2)C(=O)O1)c1ccc(Cl)s1` [Rivaroxaban] it was -1.52; in that of `C[C@@H](O)[C@H]1C(=O)N2C(C(=O)O)=C(S[C@@H]3CN[C@H](CNS(N)(=O)=O)C3)[C@H](C)[C@H]12` [Doripenem (hydrate)], 0.847; in that of `Cc1cc(NS(=O)(=O)c2ccc(N)cc2)no1` [Sulfamethoxazole], 0.0564. In turn, `CC(C)OC(=O)C(C)(C)Oc1ccc(C(=O)c2ccc(Cl)cc2)cc1` [Fenofibrate] registered a difference in excitability of 13.8. The figure for `CCNC(=O)CCC/C=C\C[C@@H]1[C@@H](/C=C/[C@@H](O)CCc2ccccc2)[C@H](O)C[C@@H]1O` [17-phenyl trinor Prostaglandin F2α ethyl amide] is 12.5. Take `CC[C@H]1OC(=O)[C@H](C)[C@@H](O[C@H]2C[C@@](C)(OC)[C@@H](O)[C@H](C)O2)[C@H](C)[C@@H](O[C@@H]2O[C@H](C)C[C@H](N(C)C)[C@H]2O)[C@](C)(O)C[C@@H](C)CN(C)[C@H](C)[C@@H](O)[C@]1(C)O` [Azithromycin]: the difference in excitability was found to be 19.6. In the case of `Cc1nc(-c2ccc(OCC(C)C)c(C#N)c2)sc1C(=O)O` [Febuxostat] it was -0.635; in that of `CC(=O)O[C@]1(C(C)=O)CC[C@H]2[C@@H]3C=C(C)C4=CC(=O)CC[C@]4(C)[C@H]3CC[C@@]21C` [Megestryl Acetate], 20.8; in that of `NC(=O)[C@@H]1CC[C@@H]2CN1C(=O)N2OS(=O)(=O)O` [Avibactam (sodium salt)], 1.97. As for `CC[C@@H](CO)NCCN[C@@H](CC)CO` [Ethambutol (hydrochloride)], the difference in excitability came out at 2.65. `CO[C@H]1/C=C/O[C@@]2(C)Oc3c(C)c(O)c4c(O)c(c5c(nc6cc(C)ccn65)c4c3C2=O)NC(=O)/C(C)=C\C=C\[C@H](C)[C@H](O)[C@@H](C)[C@@H](O)[C@@H](C)[C@H](OC(C)=O)[C@@H]1C` [Rifaximin]: the difference in excitability was -5.63.

Values taken from the supplement of paper PMC10515830.
